Assay results from PubChem BioAssay (NCATS).
Calls of active or inactive are those of the source. The rule behind the calls is not given here.
Potency is the fitted concentration of half-maximal effect.

What follows are compounds tested on HIV-1 nucleocapsid protein NCp7 (binding to TG oligonucleotide) (assay: HIV Nucleocapsid (AID 346;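 note: potency is for inhibitors that block NC binding and lower polarization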)). Settings: HIV-1 NC / fluorescein-TGTGTGTG probe, fluorescence polarization.
Procedure, shortened: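 Fluorescence polarization readout: labelled TG4xF oligo (10 nM) with 100 nM nucleocapsid protein, high-salt (250mM NaCl) Hepes pH 7.5 buffer containing zinc and fresh reducing agents. Compounds added by pin tool; incubation 1 hr, room temperature.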
With CNc1ncncc1-c1ccccc1OC the Potency was > 20 µM (inactive). In the case of Cc1cnc(CNc2ncnc3ccc(-c4ccccc4CN(C)C)cc23)cn1, the Potency is reported as > 20 µM (inactive). With CN(C)C(=O)c1ccc(-c2nc(NCc3cccnc3)c3ccccc3n2)cc1 the Potency was > 20 µM (inactive). For O=c1cnc2cnc(Oc3ccccc3)nc2n1Cc1cccs1, the Potency was > 20 µM (inactive). For O=C(c1cnccn1)N1CCC2(CC1)CN(C(c1ccccc1)c1ccccc1)C2, the Potency was > 20 µM (inactive). For O=C(c1cc(C(F)(F)F)cc(C(F)(F)F)c1)N1CCC[C@@]2(CCN(c3ccccc3)C2)C1, the Potency was > 20 µM (inactive). With Cc1cnc(CNc2ccnc(-c3ccc(N(C)C)cc3)n2)cn1 the Potency was > 20 µM (inactive). For O=C(c1ccco1)N1CCC[C@@]2(CCN(Cc3nccs3)C2)C1, the Potency was > 20 µM (inactive). For COc1cccc(Nc2ncc3nc(-c4cn(C)c5ccccc45)c(=O)n(CCC#N)c3n2)c1, the Potency was > 20 µM (inactive). COc1ccc(-c2nc3cnc(OCc4ccccc4)nc3n(CCC#N)c2=O)cc1 was tested, and the Potency was > 20 µM (inactive). COc1ccc(C(=O)N2CCC3(CCCN(c4ccncc4)C3)CC2)cc1 was tested, and the Potency was > 20 µM (inactive). For O=C(c1ccncc1)N1CCC2(CCCN(Cc3nccs3)C2)CC1, the Potency was > 20 µM (inactive). In the case of O=c1c(-c2ccccc2)nc2cnc(N3CCOCC3)nc2n1Cc1cccs1, the Potency is reported as > 20 µM (inactive). In the case of COc1ccc(CNc2ccnc(-c3ccccc3CN(C)C)n2)c(OC)c1, the Potency is reported as > 20 µM (inactive). For COc1ccc(CNc2ccnc(-c3ccc(C(=O)N(C)C)cc3)n2)c(OC)c1, the Potency was > 20 µM (inactive). CCNc1ncc2nc(CCc3ccccc3)c(=O)n(Cc3ccc(F)cc3)c2n1 was tested, and the Potency was > 4 µM (inactive). With O=C(Oc1ccccc1)N1CCC2(CCCN(c3ncccn3)C2)CC1 the Potency was > 20 µM (inactive). For COc1ccccc1CCn1c(=O)cnc2cncnc21, the Potency was > 20 µM (inactive). In the case of COCCn1c(=O)cnc2cnc(N3CCN(C)CC3)nc21, the Potency is reported as > 20 µM (inactive). In the case of COc1ccc2[nH]cc(CCNc3nc(-c4cccc(C#N)c4)nc4ccccc34)c2c1, the Potency is reported as > 20 µM (inactive). In the case of COCCn1c(=O)c(-c2ccccc2)nc2cnc(Oc3cccc(Cl)c3)nc21, the Potency is reported as > 20 µM (inactive). With O=c1c(-c2ccc(Cl)cc2)nc2cnc(N3CCOCC3)nc2n1C[C@H]1CCCO1 the Potency was > 20 µM (inactive). In the case of COc1ccc2[nH]cc(CCNc3cc(-c4ccoc4)ncn3)c2c1, the Potency is reported as > 20 µM (inactive). For CC(=O)N1CCC2(CC1)CCN(c1ncccn1)CC2, the Potency was > 20 µM (inactive). In the case of COc1ccc(-n2c(=O)cnc3cnc(N4CCNCC4)nc32)cc1, the Potency is reported as > 20 µM (inactive). In the case of Cc1nc2cnc(Oc3cccc(Cl)c3)nc2n(C2CC2)c1=O, the Potency is reported as > 20 µM (inactive). For Cn1cccc1C(=O)N1CCC2(CC1)CCN(C(c1ccccc1)c1ccccc1)CC2, the Potency was > 20 µM (inactive). In the case of COc1ccc(Oc2ncc3nc(-c4cccs4)c(=O)n(Cc4cccs4)c3n2)cc1, the Potency is reported as > 20 µM (inactive). In the case of O=c1c(-c2cccc(Cl)c2)nc2cncnc2n1C1CC1, the Potency is reported as > 20 µM (inactive). For CN1CCN(c2ncnc3ccc(-c4ccccc4C(F)(F)F)cc23)CC1, the Potency was > 20 µM (inactive). O=S(=O)(c1ccccc1)N1CCC2(CC1)CN(c1ncccn1)C2 was tested, and the Potency was > 20 µM (inactive). For COc1ccc(-c2nc3cnc(N4CCN(C)CC4)nc3n(CCc3ccccc3)c2=O)cc1, the Potency was > 20 µM (inactive). In the case of O=C(c1ccncc1)N1CCC2(CCN(Cc3cc(C(F)(F)F)cc(C(F)(F)F)c3)CC2)CC1, the Potency is reported as > 20 µM (inactive). COc1ccc2[nH]cc(CCNc3ncncc3-c3ccccc3CN(C)C)c2c1 was tested, and the Potency was > 20 µM (inactive). O=C(c1cccc(F)c1)N1CCC2(CCCN(Cc3cc(C(F)(F)F)cc(C(F)(F)F)c3)C2)CC1 was tested, and the Potency was > 20 µM (inactive). For CN(C)c1ccc(-c2ccc3ncnc(N(C)C)c3c2)cc1, the Potency was > 20 µM (inactive). In the case of O=C(c1csnn1)N1CCC2(CCCN(C(c3ccccc3)c3ccccc3)C2)CC1, the Potency is reported as > 20 µM (inactive). For CN(C)c1ncc2nc(-c3cccc(C#N)c3)c(=O)n(CCC#N)c2n1, the Potency was > 20 µM (inactive). CS(=O)(=O)N1CCC2(CC1)CN(Cc1cc(C(F)(F)F)cc(C(F)(F)F)c1)C2 was tested, and the Potency was > 20 µM (inactive). For COc1ncc2nc(-c3cn(C)c4ccccc34)c(=O)n(C)c2n1, the Potency was > 20 µM (inactive).
